Data on six compounds can be found in PubChem BioAssay (NCATS).

“And” between values parts separate entries of the source, which are not always exact repeats. Identical values can stand only once. The source made the active and inactive calls. Unless noted, the call rests on the fitted dose curve.

For assay [1], the target named is Estrogen receptor (Homo sapiens) (UniProt P03372). Description: qHTS assay for small molecule antagonists of estrogen receptor alpha signaling (AID 588513; active means well fitted curve in the direction sought with a large enough effect in the signal ratio, with a control signal flat, not every such curve was filed as active; inconclusive means small, poorly fitted or top-dose-only effect, or effect the other way, or a change in a side signal; inactive means no such curve, though single readings can be large or run the other way; the % refers to the signal ratio; further: potency means the concentration at half of the fitted maximal effect). In a few lines: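 ER-alpha-UAS-bla GripTite HEK 293 cells in 2% charcoal/dextran-treated FBS medium; compounds titrated (1:2, duplicate), then stimulated with 0.5 nM 17-beta-estradiol for 18 h at 37C. CCF4 beta-lactamase fluorescence; Hill-fit IC50 and efficacy.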
Chain of Estrogen receptor (Homo sapiens) (P03372 whole entry, looked up): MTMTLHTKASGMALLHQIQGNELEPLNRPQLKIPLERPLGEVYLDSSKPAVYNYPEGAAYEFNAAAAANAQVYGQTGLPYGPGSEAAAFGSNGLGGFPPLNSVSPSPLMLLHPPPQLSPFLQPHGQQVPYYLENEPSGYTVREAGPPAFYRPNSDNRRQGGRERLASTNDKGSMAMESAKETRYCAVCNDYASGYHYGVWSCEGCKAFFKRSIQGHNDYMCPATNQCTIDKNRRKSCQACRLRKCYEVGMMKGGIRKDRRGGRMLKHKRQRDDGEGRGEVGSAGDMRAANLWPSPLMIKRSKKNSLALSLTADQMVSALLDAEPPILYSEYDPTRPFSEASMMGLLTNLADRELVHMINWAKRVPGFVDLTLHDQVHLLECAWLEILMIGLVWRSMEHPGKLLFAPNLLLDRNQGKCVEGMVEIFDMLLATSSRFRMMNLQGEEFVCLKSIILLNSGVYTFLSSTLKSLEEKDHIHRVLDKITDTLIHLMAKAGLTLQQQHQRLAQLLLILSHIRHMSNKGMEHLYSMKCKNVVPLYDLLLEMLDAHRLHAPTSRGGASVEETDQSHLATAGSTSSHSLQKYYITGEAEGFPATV
A general note: Quantitative high-throughput screening tests each substance at several concentrations.

The target is the same in assay [2]. Description: qHTS assay for small molecule agonists of estrogen receptor alpha signaling (AID 588514).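 Further: 0% = vehicle only and 100% = reference agonist; nearly all actives have a fitted effect of over 70% in size.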 In a few lines:
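Reporter-gene assay. […] controls beta-lactamase in HEK 293 GripTite cells; after 18 hrs with compound, CCF4 substrate is added for 2 hrs and fluorescence is read.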

Assay [3] deals with Peroxisome proliferator-activated receptor delta (Homo sapiens) (UniProt Q03181). Description: qHTS assay for small molecule agonists of peroxisome proliferator-activated receptor delta signaling (AID 588534).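 Further: 0% = DMSO basal wells and 100% = positive control agonist at 10 µM.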 In a few lines: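 Reporter cells were plated and held 5 hrs at 37 C before compounds were added. After 18 hrs at 37 C, CCF4 dye was loaded for 2 hrs at RT and fluorescence measured.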
Chain of Peroxisome proliferator-activated receptor delta (Homo sapiens) (Q03181 whole entry, looked up): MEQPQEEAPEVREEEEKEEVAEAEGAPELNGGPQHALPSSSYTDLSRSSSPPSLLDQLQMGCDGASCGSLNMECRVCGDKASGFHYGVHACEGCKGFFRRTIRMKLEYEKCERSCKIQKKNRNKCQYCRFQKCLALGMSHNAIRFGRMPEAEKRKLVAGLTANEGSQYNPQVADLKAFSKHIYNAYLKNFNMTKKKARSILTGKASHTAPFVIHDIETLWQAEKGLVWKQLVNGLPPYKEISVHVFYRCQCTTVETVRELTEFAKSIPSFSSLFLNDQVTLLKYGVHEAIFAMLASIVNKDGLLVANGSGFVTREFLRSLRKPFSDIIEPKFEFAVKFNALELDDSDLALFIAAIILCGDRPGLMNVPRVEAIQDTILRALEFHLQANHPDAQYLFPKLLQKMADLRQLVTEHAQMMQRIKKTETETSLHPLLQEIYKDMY

Assay [4] concerns the target Peroxisome proliferator-activated receptor gamma (Homo sapiens) (UniProt P37231). Description: qHTS assay for small molecule agonists of peroxisome proliferator-activated receptor gamma signaling (AID 588536; active means well fitted curve in the direction sought with a large enough effect in the signal ratio, with a control signal flat, not every such curve was filed as active; inconclusive means small, poorly fitted or top-dose-only effect, or effect the other way, or a change in a side signal; inactive means no such curve, though single readings can be large or run the other way; the % refers to the signal ratio;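 further: 0% = DMSO basal wells and 100% = rosiglitazone at 2 µM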). In a few lines:
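HEK293 UAS-bla reporter line, 1% charcoal/dextran FBS; titration, 16 h, 37 C; CCF4 loading 2 h RT; fluorescence 460/530 nm. Normalized to rosiglitazone 2 uM = 100%, DMSO = 0%.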

The target is the same in assay [5]. Description: qHTS assay for small molecule antagonists of peroxisome proliferator-activated receptor gamma signaling (AID 588537; active means well fitted inhibition curve with a large enough effect in the signal ratio, with a control signal flat, not every such curve was filed as active; inconclusive means small, poorly fitted or top-dose-only effect, or effect the other way, or a change in a side signal; the % refers to the signal ratio;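 further: reporter cells co-stimulated with 50 nM rosiglitazone agonist during compound treatment; % of control where 0% means no effect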). In a few lines: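 Inhibitors of agonist-stimulated UAS-bla reporter activity were sought in HEK293 cells; rosiglitazone (50 nM) defined full signal and DMSO baseline. Curves fitted to Hill model gave IC50 and efficacy.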
The target of assay [6] is Vitamin D3 receptor (Homo sapiens) (UniProt P11473). Put plainly: qHTS assay for small molecule antagonists of vitamin D receptor signaling (AID 588541). Further: potency means the concentration at half of the fitted maximal effect. In a few lines: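 Antagonist-mode beta-lactamase reporter assay: HEK293T VDR-UAS-bla cells were exposed to titrated compound alongside 1-alpha,25-dihydroxyvitamin D3 at 3 nM final for 16 h. Values were normalized to the 50 nM agonist control and DMSO basal, with IC50 and efficacy from Hill equation fits.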
Chain of Vitamin D3 receptor (Homo sapiens) (P11473 whole entry, looked up): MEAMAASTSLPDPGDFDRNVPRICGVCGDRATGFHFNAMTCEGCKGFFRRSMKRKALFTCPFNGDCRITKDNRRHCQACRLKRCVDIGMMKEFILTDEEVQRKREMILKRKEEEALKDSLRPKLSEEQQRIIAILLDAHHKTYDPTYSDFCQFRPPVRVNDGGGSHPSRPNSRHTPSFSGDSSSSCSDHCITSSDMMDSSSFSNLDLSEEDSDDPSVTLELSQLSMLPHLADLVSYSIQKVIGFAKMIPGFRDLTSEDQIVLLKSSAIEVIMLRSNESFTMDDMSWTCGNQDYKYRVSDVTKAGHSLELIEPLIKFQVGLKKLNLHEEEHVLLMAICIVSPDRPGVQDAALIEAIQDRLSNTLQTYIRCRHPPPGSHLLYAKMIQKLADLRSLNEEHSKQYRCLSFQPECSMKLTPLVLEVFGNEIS

The nature of assay [7]: qHTS assay for small molecule agonists of retinoid X receptor alpha signaling (AID 588544).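 On activation: 0% = DMSO basal wells and 100% = reference agonist.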 As to conditions: HEK293T RXRa-UAS-bla, beta-lactamase reporter, 18 h; 530 nm emission.
The target of assay [8] is Retinoic acid receptor RXR-alpha (Homo sapiens) (UniProt P19793). The assay is described as above.
Chain of Retinoic acid receptor RXR-alpha (Homo sapiens) (P19793 whole entry, looked up): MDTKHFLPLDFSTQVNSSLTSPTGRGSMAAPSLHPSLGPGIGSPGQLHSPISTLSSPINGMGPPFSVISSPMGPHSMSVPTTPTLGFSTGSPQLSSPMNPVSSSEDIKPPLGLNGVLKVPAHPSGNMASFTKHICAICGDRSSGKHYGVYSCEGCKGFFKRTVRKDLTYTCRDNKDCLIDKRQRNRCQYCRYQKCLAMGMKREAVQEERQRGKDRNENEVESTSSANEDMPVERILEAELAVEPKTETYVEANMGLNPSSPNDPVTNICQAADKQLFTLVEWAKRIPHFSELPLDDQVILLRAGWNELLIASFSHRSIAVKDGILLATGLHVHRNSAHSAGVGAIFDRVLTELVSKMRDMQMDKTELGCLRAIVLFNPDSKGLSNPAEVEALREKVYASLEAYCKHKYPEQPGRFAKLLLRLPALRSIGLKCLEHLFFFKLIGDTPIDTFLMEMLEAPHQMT
Assay [9] addresses Thyroid hormone receptor beta (Homo sapiens) (UniProt P10828). Description: qHTS assay for small molecule agonists of thyroid hormone receptor beta signaling (AID 588545). In a few lines: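 In this cell-based screen, titrated compounds act on HEK 293 cells held in medium with 2% charcoal/dextran FBS, NEAA and pyruvate for 18 hrs at 37 C. Responses are expressed relative to T3 (10 nM) as 100% and basal DMSO as 0%.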

The nature of assay [10]: qHTS assay for small molecule antagonists of retinoid X receptor alpha signaling (AID 588546; active means well fitted inhibition curve with a large enough effect in the signal ratio, with a control signal flat, not every such curve was filed as active; inconclusive means small, poorly fitted or top-dose-only effect, or effect the other way, or a change in a side signal; inactive means no such curve, though single readings can be large or run the other way; the % refers to the signal ratio; further: potency means the concentration at half of the fitted maximal effect;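 on max response: cells stimulated with 9-cis-retinoic acid as agonist; on the % scale 0 is the no-effect control and ±100 the full control effect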). Particulars: HEK293T RXRa-UAS-bla, beta-lactamase ratio, antagonist mode; measured here: W530 green channel, cytotoxicity proxy. In a few lines:
(§1)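 Beta-lactamase reporter inhibition, read as CCF4 fluorescence ratio (ex 405, em 460/530 nm) after 2 h at RT. HEK293T UAS-bla cells, 2500/well, were stimulated with 9-cis-RA at 500 or 100 nM final alongside test compound for 18 h at 37 C.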

The target of assay [11] is Retinoic acid receptor RXR-alpha (Homo sapiens) (UniProt P19793). The description is as above. Particulars: HEK293T RXRa-UAS-bla, beta-lactamase ratio, antagonist mode. In a few lines:
as §1

The target of assay [12] is Thyroid hormone receptor beta (Homo sapiens) (UniProt P10828). Description: qHTS assay for small molecule antagonists of thyroid hormone receptor beta signaling (AID 588547; active means well fitted inhibition curve with a large enough effect in the signal ratio, with a control signal flat, not every such curve was filed as active; inconclusive means small, poorly fitted or top-dose-only effect, or effect the other way, or a change in a side signal; the % refers to the signal ratio;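 further: cells stimulated with 0.4 nM T3 agonist during compound exposure; series mostly up to about 77 µM; on the % scale 0 is the no-effect control and ±100 the full control effect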). Particulars: TR-UAS-bla HEK293, beta-lactamase ratio, antagonist mode, 18 h. In a few lines:
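Inhibition of T3-driven (0.4nM final) beta-lactamase reporter activity was measured over 0.59 nM to 92 uM compound after 18 h at 37 C. The cells were GripTite HEK293 TR-UAS-bla in charcoal/dextran-stripped serum, with CCF4 ratio read-out and IC50 from Hill fits.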

Assay [13] can be described thus: qHTS assay for small molecule activators of the p53 signaling pathway (AID 651743; active means well fitted activation curve with a large enough effect in the signal ratio, not every such curve was filed as active; inconclusive means small, poorly fitted or top-dose-only effect, or a change in a side signal; the % refers to the signal ratio; further: series mostly up to about 92 µM; % of control where 0% means no effect). As to conditions: HCT-116 p53RE-bla, beta-lactamase FRET ratio, 16 h; activation: stronger effect = higher value. In a few lines: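 Screen for p53 pathway agonists uses stably transfected p53RE-bla HCT-116 cells, 4,000 per well, treated 16 h at 37 C with compounds in DMSO.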
A short description of assay [14]: qHTS assay for environmental chemicals that activate the Aryl hydrocarbon Receptor (AhR) signaling pathway (AID 651777; active means well fitted curve in the direction sought with a large enough effect; inconclusive means small, poorly fitted or top-dose-only effect, or another doubt; inactive means no such curve, though single readings can be large; an effect the other way counts as inactive or inconclusive; further: % of control where 0% means no effect; nearly all actives have a fitted effect of over 15% in size). Particulars: 1A2-DRE human hepatoma cells, luciferase, 24 h; activation: stronger effect = higher value. In a few lines: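 Stable CYP1A2 promoter/DRE-luciferase human hepatoma line treated 24 hr; One-Glo luminescence, 30 min RT.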
The target of assay [15] is Peroxisome proliferator-activated receptor alpha (Homo sapiens) (UniProt Q07869). Description: qHTS assay for small molecule agonists of the peroxisome proliferator-activated receptor alpha (PPARalpha) signaling pathway (AID 651778; active means well fitted curve in the direction sought with a large enough effect; inconclusive means small, poorly fitted or top-dose-only effect, or another doubt; inactive means no such curve, though single readings can be large; an effect the other way counts as inactive or inconclusive; further: % of control where 0% means no effect). As to conditions: PathHunter PPARalpha complementation, chemiluminescence, 6 h; max response: stronger effect = higher value. In a few lines:
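Chemiluminescence from complemented enzyme reported PPARalpha activation in cells after 6 hr of compound treatment at 37 C. The detection reagent was incubated for 60 min at room temperature, and compounds were scored as agonists.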

Assay [16] can be described thus: qHTS assay for small molecule agonists of the antioxidant response element (ARE) signaling pathway measured by Nrf2-dependant transcriptional activity - cell viability counter screen (AID 720653; active means well fitted curve in the direction sought with a large enough effect in the repeat runs; inconclusive means weak or mixed curves; inactive means no such curve, though single readings can be large; an effect the other way counts as inactive or inconclusive; further: potency means the concentration at half of the fitted maximal effect; on max response: on the % scale 0 is the no-effect control and ±100 the full control effect). As to conditions: ARE-bla HepG2 viability, CellTiter-Glo ATP luminescence, 16 h; max response: stronger effect = lower value. In a few lines: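 Cytotoxicity counter screen: intracellular ATP quantified by CellTiter-Glo luminescence in the same ARE-bla HepG2 plates, after 16 h compound exposure and a 2 h beta-lactamase substrate step.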

The nature of assay [17]: qHTS assay for cell viability of HEK293 cells (AID 743288; active means well fitted curve in the direction sought with a large enough effect; inconclusive means small, poorly fitted or top-dose-only effect, or another doubt; inactive means no such curve, though single readings can be large; an effect the other way counts as inactive or inconclusive; further: nearly all actives have a fitted effect of over 50% in size; further: potency means the concentration at half of the fitted maximal effect; on max response: on the % scale 0 is the no-effect control and ±100 the full control effect). Particulars: ATP luminescence (CellTiter-Glo), 18 h; max response: stronger effect = lower value. In a few lines:
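Parental HEK293 cells, 2,000 per well, preincubated at least 5 h at 37 C, then exposed to compounds in DMSO for 18 h at 37 C. Viability by CellTiter-Glo ATP luminescence after 30 min at room temperature.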

A short description of assay [18]: qHTS assay for cell viability of the p53RE-bla HCT-116 cell line (AID 743292; active means well fitted curve in the direction sought with a large enough effect; inconclusive means small, poorly fitted or top-dose-only effect, or another doubt; inactive means no such curve, though single readings can be large; an effect the other way counts as inactive or inconclusive; further: nearly all actives have a fitted effect of over 55% in size; further: potency means the concentration at half of the fitted maximal effect). In a few lines: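 Readout: CellTiter-Glo luminescence after 30 min RT. Treatment: compounds in DMSO, 16 h, 37 C. Cells: CellSensor p53RE-bla HCT-116, 4,000/well, preincubated 5 h.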
The target of assay [19] is Nuclear receptor subfamily 1 group I member 2 (Rattus norvegicus) (UniProt Q9R1A7). Put plainly: qHTS assay for small molecule activators of the rat pregnane X receptor (rPXR) signaling pathway (AID 651751; call rule not given here; further: 0% is about no effect). Particulars: rPXR reporter cells, luciferase (One-Glo), 24 h.
Chain of Nuclear receptor subfamily 1 group I member 2 (Rattus norvegicus) (Q9R1A7 whole entry, looked up): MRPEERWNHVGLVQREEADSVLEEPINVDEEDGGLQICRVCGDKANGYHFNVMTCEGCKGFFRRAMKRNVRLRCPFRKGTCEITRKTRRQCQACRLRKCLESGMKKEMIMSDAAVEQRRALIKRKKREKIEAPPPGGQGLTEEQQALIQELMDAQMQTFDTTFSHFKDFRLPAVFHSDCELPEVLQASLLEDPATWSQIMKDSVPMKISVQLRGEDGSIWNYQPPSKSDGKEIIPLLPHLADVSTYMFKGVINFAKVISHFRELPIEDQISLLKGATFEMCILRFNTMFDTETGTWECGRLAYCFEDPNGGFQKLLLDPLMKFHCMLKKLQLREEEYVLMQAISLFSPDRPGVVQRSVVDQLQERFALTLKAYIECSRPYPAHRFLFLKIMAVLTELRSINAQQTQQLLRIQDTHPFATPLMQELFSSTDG
The nature of assay [20]: qHTS assay for small molecule agonists of the antioxidant response element (ARE) signaling pathway measured by Nrf2-dependant transcriptional activity (AID 720636; active means well fitted curve in the direction sought with a large enough effect in the repeat runs; inconclusive means weak or mixed curves; inactive means no such curve, though single readings can be large; an effect the other way counts as inactive or inconclusive; further: potency means the concentration at half of the fitted maximal effect;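 on activation: HepG2 cells with an ARE-driven luciferase reporter; % of control where 0% means no effect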). In a few lines: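 Reporter gene assay, HepG2 ARE-luc: 16 hr compound, 37 C, 5% CO2; read-out luciferase luminescence.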

Chain of Thyroid hormone receptor beta (Homo sapiens) (P10828 whole entry, looked up): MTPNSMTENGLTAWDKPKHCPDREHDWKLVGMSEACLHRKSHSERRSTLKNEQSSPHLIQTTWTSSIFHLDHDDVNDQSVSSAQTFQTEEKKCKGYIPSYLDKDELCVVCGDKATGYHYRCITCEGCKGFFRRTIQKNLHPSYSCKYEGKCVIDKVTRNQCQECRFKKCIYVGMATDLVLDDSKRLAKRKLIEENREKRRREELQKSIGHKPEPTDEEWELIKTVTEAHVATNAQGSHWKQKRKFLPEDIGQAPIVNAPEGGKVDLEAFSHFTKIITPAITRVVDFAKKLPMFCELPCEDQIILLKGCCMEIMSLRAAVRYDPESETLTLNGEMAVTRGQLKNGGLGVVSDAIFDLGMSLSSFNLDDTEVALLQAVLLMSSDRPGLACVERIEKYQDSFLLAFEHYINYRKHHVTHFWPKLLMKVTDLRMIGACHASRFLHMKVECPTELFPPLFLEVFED
Chain of Peroxisome proliferator-activated receptor alpha (Homo sapiens) (Q07869 whole entry, looked up): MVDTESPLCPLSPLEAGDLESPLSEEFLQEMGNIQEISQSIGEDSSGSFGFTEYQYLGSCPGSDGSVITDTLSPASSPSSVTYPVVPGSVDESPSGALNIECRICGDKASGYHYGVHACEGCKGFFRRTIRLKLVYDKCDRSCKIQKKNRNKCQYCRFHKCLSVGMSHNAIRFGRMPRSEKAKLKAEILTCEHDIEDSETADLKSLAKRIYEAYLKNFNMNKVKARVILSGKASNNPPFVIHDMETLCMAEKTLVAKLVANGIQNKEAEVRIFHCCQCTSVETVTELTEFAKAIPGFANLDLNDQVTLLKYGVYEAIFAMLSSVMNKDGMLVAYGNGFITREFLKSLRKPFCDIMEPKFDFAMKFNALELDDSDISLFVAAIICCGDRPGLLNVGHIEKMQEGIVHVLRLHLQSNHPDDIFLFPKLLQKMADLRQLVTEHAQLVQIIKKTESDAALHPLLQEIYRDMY
Chain of Peroxisome proliferator-activated receptor gamma (Homo sapiens) (P37231 whole entry, looked up): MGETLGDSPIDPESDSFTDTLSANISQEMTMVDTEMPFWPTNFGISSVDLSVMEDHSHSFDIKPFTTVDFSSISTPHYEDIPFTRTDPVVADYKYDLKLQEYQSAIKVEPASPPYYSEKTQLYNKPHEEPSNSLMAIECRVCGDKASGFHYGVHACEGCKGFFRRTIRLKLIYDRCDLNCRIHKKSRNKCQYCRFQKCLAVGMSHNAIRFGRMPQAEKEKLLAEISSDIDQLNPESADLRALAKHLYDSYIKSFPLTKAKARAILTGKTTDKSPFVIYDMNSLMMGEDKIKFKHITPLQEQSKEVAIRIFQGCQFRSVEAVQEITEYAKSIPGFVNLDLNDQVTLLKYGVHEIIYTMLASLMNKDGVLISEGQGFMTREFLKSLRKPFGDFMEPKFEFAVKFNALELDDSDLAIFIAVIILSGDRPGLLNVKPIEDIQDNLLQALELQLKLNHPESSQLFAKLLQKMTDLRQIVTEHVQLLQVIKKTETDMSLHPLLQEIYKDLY

On to `CC(C)C(=O)OCC(C)(C)C(OC(=O)C(C)C)C(C)C` (stereo not given), for which the Potency result in assay [1], in assay [2], in [4], in assay [5], in assay [6] and in assay [8] was “inactive” in each case. The Potency entry in assay [9] and in assay [18] was “inactive” throughout. Besides, the compound was called inactive in [3]. The max response in [7] was -9.99%; in [10], -5.68%; in [11], -12.8% (inactive); in assay [15], -1.27% (inactive); in [16], -12.6% (inactive); in assay [17] it was -13% (inactive). In addition, the max response in [19] is 2.02% (inactive). Besides, the activity change % (negative = inhibition) in [12] is 4.21% (inactive). Further, the activation in assay [13] is -0.206% (inactive); in assay [14], 1.77% (inactive).
For the compound `COCC(=O)N(c1c(C)cccc1C)[C@H](C)C(=O)OC`, the Potency entry in [1], in assay [2], in assay [5], in [6], in assay [8] and in [20] was “inactive” each time. The Potency entry in assay [18] is “inactive”. Further, the outcome in assay [3] was inactive. The max response in [7] was -8.28%; in [10] it was -4.91%; in assay [11], -14.1% (inactive); in [15], -0.29% (inactive); in assay [16], -2.34% (inactive); in [17] it was -1.89% (inactive). In [19], the max response is -0.694% (inactive). Also, the activation in assay [13] was -0.822% (inactive); in assay [14] it was 1.21% (inactive).
For `COc1ccc(O)c(C(C)(C)C)c1`, the Potency entry in assay [1], in assay [2], in assay [4], in [6], in assay [8] and in assay [9] was “inactive” throughout. The Potency result in [20] and in assay [18] was “inactive” in each case. For the same compound, the max response in assay [7] was -14.4%; in [10] it was -10.9%; in [11], 7.69% (inactive); in assay [15], 1.63% (inactive); in assay [16], 1.24% (inactive); in assay [17] it was -7.51% (inactive). In addition, the max response in [19] is 3.52% (inactive). The activation in [13] is 1.43% (inactive).
Regarding `CN(C)c1nc(=O)n(C2CCCCC2)c(=O)n1C`, the Potency result in [1], in assay [2], in assay [4], in assay [5], in [6] and in [8] was “inactive” throughout. In addition, the Potency result in assay [9], in assay [20] and in assay [18] was “inactive” each time. Further, in [3], the compound was called inactive. For the same compound, the max response in assay [7] was -8.9%; in assay [10] it was -2.46%; in assay [11] it was -11.2% (inactive); in assay [15], 0.605% (inactive); in assay [16] it was 8.36% (inactive); in assay [17], -6.56% (inactive). Further, in assay [19], the max response was 1.22% (inactive). The activity change % (negative = inhibition) in [12] is -5.49% (inactive). The activation in assay [14] was 0.25% (inactive).
For the compound `CCC[CH2][Sn]([CH2]CCC)[CH2]CCC`, the Potency was 15.8 µM [inhibitor] (active) in assay [1], 15.8 µM (active) in [16], 28.2 µM (active) in assay [17] and 28.2 µM (active) in assay [18]. In addition, in assay [2], the Potency result is “inactive”. In addition, the max response in assay [15] was 1.41% (inactive); in assay [19] it was -14% (inactive).
As for `C=CC(=O)OCC(CO)(COC(=O)C=C)COC(=O)C=C`, the Potency in [1] was 7.94 µM [inconclusive] (active); in [6] it was 7.08 µM (active); in assay [11] it was 5.62 µM (active); in [20], 16.8 µM (active) and 12.2 µM (active). In addition, the Potency result in assay [2] was “inactive”. Also, the max response in assay [10] is -17.9%; in [16], -24.9% (inactive).
